PubChem BioAssay AID624417 (National Center for Advancing Translational Sciences (NCATS), 2012)
About 6,400 (1.6%) of roughly 410,000 compounds were called active. Not shown: some 20% with an inconclusive outcome. This is one part of a sample in which actives are shown more often than they occur. A number with no mark means an inactive call. The call rests on the fitted dose curve; in most records, active means well fitted inhibition curve with a large enough effect; inconclusive means small, poorly fitted or top-dose-only effect; inactive means no such curve, though single readings can be large or run the other way.

Target: Glucagon-like peptide 1 receptor (Homo sapiens) (UniProt P43220)
Sequence (P43220 whole entry, looked up): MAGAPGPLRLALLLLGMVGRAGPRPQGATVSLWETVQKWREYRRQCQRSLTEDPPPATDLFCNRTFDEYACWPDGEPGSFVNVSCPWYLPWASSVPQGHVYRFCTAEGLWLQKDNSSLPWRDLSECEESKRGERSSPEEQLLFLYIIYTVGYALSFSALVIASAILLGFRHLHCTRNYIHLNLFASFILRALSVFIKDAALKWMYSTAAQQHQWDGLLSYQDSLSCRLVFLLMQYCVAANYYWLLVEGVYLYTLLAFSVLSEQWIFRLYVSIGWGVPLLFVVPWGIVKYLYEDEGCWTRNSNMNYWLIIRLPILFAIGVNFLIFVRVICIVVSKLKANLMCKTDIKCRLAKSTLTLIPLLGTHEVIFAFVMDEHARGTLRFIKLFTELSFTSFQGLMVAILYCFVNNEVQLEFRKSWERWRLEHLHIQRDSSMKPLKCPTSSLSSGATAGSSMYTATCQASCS
Test: qHTS of GLP-1 Receptor Inverse Agonists (Inhibition Mode); further: nearly all actives have a fitted effect of over 55% in size
Details: HEK293 GLP-1R CRE-luciferase, luminescence, 24 h, GLP-1R form is constitutively active; series mostly up to 38.3 µM; activity change, negative = inhibition: at the top concentration
In short: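 qHTS in 1536-well format: reporter HEK293 cells expressing constitutive GLP-1R activity in DMEM + 10% Nu serum, 24 hr with compounds at 37 deg C, luminescence read after 12 min with detection reagent.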
On the % scale 0 is the no-effect control and ±100 the full control effect; potency means the concentration at half of the fitted maximal effect.

| SMILES | activity change, negative = inhibition [%] | Potency |
| --- | --- | --- |
| O=C(Nc1nc2c(s1)CCCC2)c1ccccc1F | – | 4.47 µM (active) |
| CC1(C)C(C=C(Cl)Cl)C1C(=O)N(Cc1ccc(Cl)cc1)C1CCS(=O)(=O)C1 (stereo unspecified) | – | 8.91 µM (active) |
| CC1C(=O)N(Cc2cn(Cc3ccco3)nn2)CCS(=O)(=O)N1Cc1ccc(-c2cccc(CO)c2)cc1 (stereo unspecified) | 8.69 | – |
| O=C(CSc1ncn[nH]1)Nc1nc2c(F)c(F)c(F)cc2s1 | 24.9 | – |
| O=C(c1ccc(Cl)cc1)c1ccc(OCC(O)CN2CCCCC2)cc1 (stereo unspecified) | – | 5.01 µM (active) |
| CC(=O)c1cccc(-c2cnc3c(NC=O)cc(-c4ccccc4Oc4ccccc4)cn23)c1 | -19.1 | – |
| CCNC(=O)CN(c1ccc(C)cc1)S(=O)(=O)c1ccc(SC)cc1 | -13.4 | – |
| CC1=C(C(=O)N2CCOCC2)CC(CC(=O)NCC2CCCCC2)C(=O)N1Cc1ccc(F)cc1 (stereo unspecified) | 3.52 | – |
| Cc1ccc(C(=O)Nc2ccc(C(=O)O)cc2)cc1S(=O)(=O)Nc1ccccc1 | -7.85 | – |
| CC(=O)Nc1ccc(C=Cc2ccc([N+](=O)[O-])cc2)cc1 | 9.15 | – |
| O=[N+]([O-])c1ccc(N2CCN(CC(O)COc3ccccc3)CC2)cc1 (stereo unspecified) | -33.7 | – |
| Cc1ccc(S(=O)(=O)N(C)C)cc1NC(=O)COC(=O)c1c(C)noc1C | 2.65 | – |
| COc1ccc(C(CNC(=O)c2ccc(S(=O)(=O)Nc3ccccc3F)cc2)N(C)C)cc1 (stereo unspecified) | -1.55 | – |
| CCCNC(=O)C1(C)CCCN(Cc2c(C)nn(-c3ccccc3)c2C)C1 (stereo unspecified) | -17.1 | – |
| CN(c1ccc(OCC(=O)O)cc1)S(=O)(=O)c1ccc2ccccc2c1 | 3.29 | – |
| c1ccc(-c2ccc(OCCN3CCOCC3)cc2)cc1 | -16.9 | – |
| CSc1ccc(CN2CCC2(C)C(=O)Nc2ccc(C)c(O)c2)cc1 (stereo unspecified) | -23.4 | – |
| OCc1ccc(OCCCOc2cccc3cccnc23)cc1 | 25.8 | – |
| CC(C)C1Cc2[nH][nH]c(=O)c2C(c2ccc(Cl)cc2)O1 (stereo unspecified) | -18.5 | – |
| COC(=O)N/N=C/c1cn(CCCOc2ccc(C)cc2)c2ccccc12 | – | 8.91 µM (active) |
| COc1cc(C(O)c2nc(-c3cccc(C(=O)O)c3)cs2)ccc1F (stereo unspecified) | 30.9 | – |
| CN(C)C(CNC(=O)c1cccc(C#N)c1)c1ccco1 (stereo unspecified) | -28.8 | – |
| CCOC(=O)C1=CCC2C(=O)N(Cc3ccccc3)C(=O)C12 (stereo unspecified) | 19.7 | – |
| O=C(O)c1ccccc1-c1cccc2nncn12 | 12 | – |
| COc1ccc(-c2nn(-c3ccccc3)cc2/C=C\C(=O)Nc2ccc(C(=O)O)cc2)cc1 | -27.4 | – |
| COC(=O)[C@]12CCCCC=C1N(Cc1ccco1)C(=O)[C@H](CC(=O)NCCCCc1ccccc1)C2 | -33.9 | – |

| SMILES | activity change, negative = inhibition [%] | Potency |
| --- | --- | --- |
| CC(=O)C1=CCC(c2ccccc2)N(S(=O)(=O)c2ccc(C)cc2)C1 (stereo unspecified) | 10 | – |
| Cc1ccc(-c2c(N)nc3ncccn23)cc1 | 8.12 | – |
| O=C(NCCN1CCOCC1)C1CCN(S(=O)(=O)c2ccccc2)CC1 | 4.84 | – |
| CN(Cc1ccccc1)C(=O)COC(=O)c1ccccc1Nc1ccccc1 | – | 12.6 µM (active) |
| COc1ccc(S(=O)(=O)N2CCC(C(=O)NCCC(=O)NCCc3cccc(F)c3)CC2)cc1 | 3.25 | – |
| OC[C@@H]1CN(Cc2cccs2)C[C@H](n2cnc3c(NC4CCCC4)ncnc32)O1 | 6.84 | – |
| Cc1cc2oc(=O)cc(CN(C)Cc3ccccc3)c2cc1Cl | -22.1 | – |
| CCCN(CCC)CCNC(=O)c1cc2c(C)nc3ccccc3c2o1 | -23.1 | – |
| CCNC(=O)C1(C)CCCN(Cc2noc(-c3ccccc3OC)n2)C1 (stereo unspecified) | -13.4 | – |
| Cc1cc(Br)cn2c(Cc3ccccc3C(F)(F)F)c(C3CCCCC3)nc12 | 7.58 | – |
| Cc1cccc(NS(=O)(=O)c2ccc(C)c(C(=O)NCC(c3ccccc3)N(C)C)c2)c1 (stereo unspecified) | – | 3.98 µM (active) |
| Cc1ccc(Nc2c3c(nc4ccccc24)CCC3)cc1 | – | 5.62 µM (active) |
| O=C(Nc1cccc(C(=O)O)c1)/C(=C\c1ccccc1)NC(=O)c1ccc(Br)o1 | 0.998 | – |
| COc1cc(C2CC(=O)c3cnc(NC(C)=O)nc3C2)cc(OC)c1OC (stereo unspecified) | 30.8 | – |
| O=S1(=O)CC(N2CCSCC2)CN1Cc1cn(Cc2cccc(Cl)c2)nn1 (stereo unspecified) | 6.48 | – |
| O=C(c1cc2sccc2n1Cc1ccc(F)cc1)N1CCc2ccccc21 | – | 5.01 µM (active) |
| O=C(COc1ccc(S(=O)(=O)Nc2cccc(C(F)(F)F)c2)cc1)N1CCOCC1 | -19.7 | – |
| Cc1ccc(/C=C2\SC(=S)N(CCC(=O)Nc3ccc(O)cc3)C2=O)cc1 | -7.25 | – |
| O=C(COC(=O)CSc1ccccc1)Nc1ccc(F)cc1F | -0.781 | – |
| O=C(N/N=C/c1ccc(OC(=O)c2ccccc2Cl)cc1)c1ccc(O)cc1 | -23.4 | – |
| COc1ccc2c(c1)C=CC1(O2)N(CCO)c2ccccc2C1(C)C (stereo unspecified) | – | 2.51 µM (active) |
| O=C(NCc1cccnc1)c1cc(C2CCCCN2C(=O)CCc2ccccc2)on1 (stereo unspecified) | 3.69 | – |
| Cc1ccc(S(=O)(=O)N2C[C@]3(O)C[C@@H]4C(=O)N(c5ccccc5)C(=O)[C@@H]4C[C@]3(OC(=O)NC3CC3)C2)cc1 | 6.42 | – |
| Oc1c(CN2CCN(c3ccc(F)cc3)CC2)cc(Cl)c2cccnc12 | – | 2.51 µM (active) |
| CCOC(=O)CSc1nccc(N(C)C)c1C#N | 4.71 | – |
